The list is not random: actives were taken first. Their share in the collection is about 3.4%.
FBW7 act = activators of human E3 ligase FBW7 | Q969H0 | AlphaScreen FBW7–phospho-cyclin E peptide binding, activator screen | normalized activity (activation), % at 26.1 µM | 650,000 tested, 0.13% active | AID 1259310; in the data active means normalized activity above about 1.9%;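 further: purified mutant Fbw7 with reduced substrate affinity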
Target sequence (Q969H0 whole entry, looked up): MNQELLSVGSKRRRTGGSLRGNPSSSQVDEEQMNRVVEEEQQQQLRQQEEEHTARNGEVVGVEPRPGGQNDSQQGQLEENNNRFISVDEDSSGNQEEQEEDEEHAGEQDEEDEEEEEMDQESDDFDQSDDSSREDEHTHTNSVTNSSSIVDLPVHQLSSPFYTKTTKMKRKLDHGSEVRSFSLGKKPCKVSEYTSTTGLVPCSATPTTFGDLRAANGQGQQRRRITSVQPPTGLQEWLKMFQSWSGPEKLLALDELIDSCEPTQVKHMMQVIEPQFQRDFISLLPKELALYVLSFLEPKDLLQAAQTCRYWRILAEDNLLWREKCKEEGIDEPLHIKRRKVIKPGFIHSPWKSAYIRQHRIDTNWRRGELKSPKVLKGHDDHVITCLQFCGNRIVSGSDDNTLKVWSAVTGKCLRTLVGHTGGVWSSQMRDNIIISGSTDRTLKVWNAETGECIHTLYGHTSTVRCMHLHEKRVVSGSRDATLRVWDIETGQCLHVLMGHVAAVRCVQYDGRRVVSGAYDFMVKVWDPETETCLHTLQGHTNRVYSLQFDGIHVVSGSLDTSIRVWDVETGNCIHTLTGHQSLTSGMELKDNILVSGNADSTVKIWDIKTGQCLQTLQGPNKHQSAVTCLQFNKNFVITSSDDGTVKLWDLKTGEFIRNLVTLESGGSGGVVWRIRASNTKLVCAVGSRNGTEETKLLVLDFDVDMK
GPR151 ag = activates the human receptor GPR151. 650,000 tested, 1% active. Q8TDV0. activation, % at 11.2 µM. PathHunter beta-arrestin GPR151 cells, luminescence; in the data active means activation above about 4.9%;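 further: 0% = median of compound wells and 100% = cells with positive control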
TEAD-YAP inh = TEAD-YAP interaction inhibition; inhibition, % at 9.12 µM; AID 1259422; HEK-TIYL cells, TEAD-Gal4/YAP UAS-luciferase luminescence; 640,000 tested, 1.4% active; in the data active means inhibition above about 32%;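 further: 0% = median of test compound wells and 100% = reference inhibitor wells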
MITF primary = blocks human microphthalmia-associated transcription factor | O75030 | AlphaScreen MITF homodimerization, bead proximity signal | inhibition, % at 2.6 µM | 650,000 tested, 0.91% active; in the data active means inhibition above about 50%;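 further: 0% = vehicle wells with protein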
An asterisk follows results filed as active; . = no result shown.

SMILES | FBW7 act | GPR151 ag | TEAD-YAP inh | MITF primary
Cc1ccc(/C=C2\N=C(c3ccc(Cl)cc3)OC2=O)o1 | 0 | 0 | -1 | 13
CCOC(=O)c1c(NC(=O)CSc2nnc(-c3ccco3)o2)sc(C(C)=O)c1C | 0 | 0 | -6 | 0
CN(C)C(=O)c1ccc(S(=O)(=O)NCc2ccncc2)cc1 | 0 | 0 | 37* | 7
Nc1c(S(=O)(=O)O)cc2c3c(cccc13)C(=O)N(CCO)C2=O | 0 | 2 | -2 | 72*
CC(=O)N1CCc2c(sc(NC(=O)c3ccc4c(c3)OCCO4)c2C#N)C1 | 0 | 2 | 40* | -5
CC(=O)CCc1ccc(OCCCCN2CCN(C)CC2)cc1 | 0 | 1 | 5 | -5
COc1ccc(-n2nc3nc[nH]c(=O)c3n2)cc1 | 0 | -5 | 46* | 6
Cc1ccc2nc(-c3ccccc3)cc(C(=O)Nc3cccc(Cl)c3)c2c1 | 0 | -1 | 1 | 8
COc1ccc(/C=C/C(=O)Nc2ccc(S(=O)(=O)N(C)Cc3ccccc3)cc2)cc1 | 0 | 4 | 43* | -7
NS(=O)(=O)c1ccc(Nc2nccc(-c3cccc(OCCN4CCCCC4)c3)n2)cc1 | 0 | 0 | 68* | 26
O=C(Nc1ccc(Cl)cn1)c1ccccc1[N+](=O)[O-] | 0 | 0 | 43* | -8
CC(=O)NC1=NC(=O)/C(=C/c2ccc(-c3ccc(Cl)cc3)o2)S1 | 0 | 0 | -12 | -2
Cc1ccc(CNC(=O)CSc2nc3ccsc3c(=O)n2CCCCC(=O)O)cc1 | 0 | 0 | 0 | 1
Cc1cc(OCC(=O)Nc2ccc(F)cc2)ccc1[N+](=O)[O-] | 0 | -1 | -12 | 1
OC(COc1ccccc1)CN1CCN(CC(O)COc2ccccc2)CC1 (configuration not stated) | 0 | 0 | 10 | -10
O=C(COc1ccc(Cl)cc1Cl)Nc1cccc(C(=O)O)c1 | 0 | -7 | 97* | -14
Cc1cccc(-n2ncc3c(N4CCCC(C)C4)ncnc32)c1 (configuration not stated) | 0 | -3 | 96* | -16
Nc1ccc2oc(-c3cccc(Br)c3)nc2c1 | 0 | 1 | -42 | 9
COc1cccc(CN2CCN(C(=O)c3cccc(Cl)c3)CC2)c1OC | 0 | 0 | -6 | 45
NC1=NC(=O)/C(=C/c2cc(O)ccc2Cl)S1 | 1 | -2 | 39* | 2
COCCn1c(C)cc(C(=O)COC(=O)c2ccc[nH]c2=O)c1C | 0 | 0 | 62* | 2
COc1ccc(S(=O)(=O)NCCSc2ccccc2)cc1Cl | 0 | -1 | 5 | -6
CCC(=O)NNC(=O)c1cccc(OC)c1 | 0 | 1 | 5 | 1
CC[C@H](C)[C@@H]1NC(=O)[C@H]2CN(C(=O)c3ccc(-c4ccccc4)cc3)CCN2C1=O | 0 | 1 | 2 | -10
CC1(C)CC(=O)C2=C(C1)N1C(=O)NC(c3ccccc3)(C(F)(F)F)N=C1S2 (configuration not stated) | 0 | 2 | -6 | -5
SMILES | FBW7 act | GPR151 ag | TEAD-YAP inh | MITF primary
Cc1ccccc1Cc1c(C)nc2c(C(=O)N3CCN(c4cccc(Cl)c4)CC3)cnn2c1C | 0 | 3 | 4 | 6
CC(C)C(=O)Nc1cccc(C(=O)Nc2nnc(CCc3ccccc3)s2)c1 | 0 | 1 | 47* | 7
CC(C)(C)c1nc2scc(-c3ccc(Br)cc3)c2c(=O)o1 | 0 | 0 | 34* | 9
COc1ccc(NC(=O)COc2ccc(-c3ccccc3)cc2)c([N+](=O)[O-])c1 | 0 | 0 | 5 | 9
CCC(Sc1nc2cc(OC)c(OC)cc2c(=O)n1Cc1ccc(Cl)cc1)C(=O)NCCOC (configuration not stated) | 0 | 1 | -2 | 7
CCOC(=O)c1cnn(-c2nc3ccccc3s2)c1N | 0 | -1 | 13 | -6
COc1cc(Br)cc(/C=N/NC(=O)c2cccc(Br)c2)c1O | 0 | -1 | 35* | -13
Cn1c(=O)n(C)c2cc(/C=N\Nc3ncc(F)c(N4CCOCC4)n3)ccc21 | 0 | 0 | 23 | 7
Cc1cncc2cccc(NC3CCCN(C(=O)C(O)c4ccc(Br)cc4)C3)c12 (configuration not stated) | 0 | 2 | 47* | 2
CC(C)Oc1ccc(C(=O)NCCCCCC(=O)O)cc1 | 1 | 0 | 39* | 5
CCOc1ccc(-c2cc(C(=O)N/N=C/c3ccccc3O)[nH]n2)cc1 | 0 | 2 | 50* | 0
CCCNC(=O)c1cc(-c2ccc(Cl)cc2)nc2ccccc12 | 0 | -1 | -5 | -1
COc1ccc(-c2csc(NC(=O)CSc3nc(N)cc(=O)[nH]3)n2)cc1 | 0 | 0 | -6 | 13
COc1cc(C2C(C#N)=C(N)Oc3n[nH]c(-c4cccc([N+](=O)[O-])c4)c32)cc(OC)c1OC(C)=O (configuration not stated) | 0 | -1 | -8 | -6
CN(C)c1ccc(/C=C/CN2CCN(Cc3ccc4c(c3)OCO4)CC2)cc1 | -1 | 0 | -7 | 68*
c1nc2nc3c(c(Nc4ccc5c(c4)OCCO5)n2n1)CCC3 | 0 | 1 | 40* | -7
COc1cc2c(cc1O)CCC1C2CC[C@@]2(C)C1CC[C@@H]2O (some centres not stated) | 0 | 0 | . | 12
O=C(NCc1ccc(C(=O)NCCc2ccccn2)cc1)Nc1ccc(-c2cn[nH]c2)cc1 | 1.9* | 1 | 3 | 26
Fc1ccc(Nc2nc3nonc3nc2Nc2ccc(F)cc2F)c(F)c1 | 0 | 2 | 90* | 19
COc1ccc(CCN(C(=O)c2ccc(Cl)cc2)C2CC(=O)N(c3ccc(Cl)cc3)C2=O)cc1OC (configuration not stated) | 0 | -2 | -6 | 0
COCc1cc(=O)[nH]c(/N=C(\N)Nc2ccc(OC)cc2)n1 | 0 | 0 | -1 | 9
COc1cccc(CNCC2CCCO2)c1OC (configuration not stated) | 0 | 1 | 0 | 4
O=[N+]([O-])c1cc2c(c(CN(Cc3ccco3)S(=O)(=O)c3ccccc3F)c1)OCOC2 | 0 | 1 | 47* | -1
CCCNc1ccc2ncc(-c3cccc(NC(C)=O)c3)n2n1 | 1 | 1 | 56* | 6
Cc1cc(C(=O)COC(=O)c2ccccc2[N+](=O)[O-])c(C)n1CC(F)(F)F | 0 | -11 | 95* | 5
SMILES | FBW7 act | GPR151 ag | TEAD-YAP inh | MITF primary
COc1ccc2oc(=O)c(-c3csc(Nc4ccccc4C(F)(F)F)n3)cc2c1 | 1 | 1 | -7 | 11
Cc1cc(-c2cnc(N3CCCC3)nc2C2CCN(C(=O)Cc3ccccc3O)CC2)on1 | 0 | 1 | -10 | 14
Oc1ccc(C2=Nn3c(nnc3-c3ccccc3Cl)SC2)cc1O | 0 | -1 | 63* | 5
CC(=O)Nc1nonc1-c1nc2ccccc2n1Cc1c(F)cccc1Cl | 0 | -1 | -6 | 3
CCOC(=O)/C(C#N)=C/C1=C(N2CCOCC2)C(=C\c2ccccc2)/CC1 | -1 | 0 | -2 | 51*
Cc1c(Nc2ncnc3c2cnn3C)c(=O)n(-c2ccccc2)n1C | 0 | 1 | 2 | -12

Assay outcomes: PubChem, The Scripps Research Institute Molecular Screening Center
